These results are taken from PubChem BioAssay AID376 (PDSP, 2006).

Among all 2,000 compounds or so, about 250 (12%) were called active. The list comes from a sample in which actives are over-represented; it also holds similar structures and randomly drawn compounds. A number with no mark means an inactive call. Rule as the data show it: active = hERG blockade below about -20% or above about 20%; inactive = in between.

Voltage-gated inwardly rectifying potassium channel KCNH2 (Homo sapiens), sequence (Q12809 whole entry, looked up): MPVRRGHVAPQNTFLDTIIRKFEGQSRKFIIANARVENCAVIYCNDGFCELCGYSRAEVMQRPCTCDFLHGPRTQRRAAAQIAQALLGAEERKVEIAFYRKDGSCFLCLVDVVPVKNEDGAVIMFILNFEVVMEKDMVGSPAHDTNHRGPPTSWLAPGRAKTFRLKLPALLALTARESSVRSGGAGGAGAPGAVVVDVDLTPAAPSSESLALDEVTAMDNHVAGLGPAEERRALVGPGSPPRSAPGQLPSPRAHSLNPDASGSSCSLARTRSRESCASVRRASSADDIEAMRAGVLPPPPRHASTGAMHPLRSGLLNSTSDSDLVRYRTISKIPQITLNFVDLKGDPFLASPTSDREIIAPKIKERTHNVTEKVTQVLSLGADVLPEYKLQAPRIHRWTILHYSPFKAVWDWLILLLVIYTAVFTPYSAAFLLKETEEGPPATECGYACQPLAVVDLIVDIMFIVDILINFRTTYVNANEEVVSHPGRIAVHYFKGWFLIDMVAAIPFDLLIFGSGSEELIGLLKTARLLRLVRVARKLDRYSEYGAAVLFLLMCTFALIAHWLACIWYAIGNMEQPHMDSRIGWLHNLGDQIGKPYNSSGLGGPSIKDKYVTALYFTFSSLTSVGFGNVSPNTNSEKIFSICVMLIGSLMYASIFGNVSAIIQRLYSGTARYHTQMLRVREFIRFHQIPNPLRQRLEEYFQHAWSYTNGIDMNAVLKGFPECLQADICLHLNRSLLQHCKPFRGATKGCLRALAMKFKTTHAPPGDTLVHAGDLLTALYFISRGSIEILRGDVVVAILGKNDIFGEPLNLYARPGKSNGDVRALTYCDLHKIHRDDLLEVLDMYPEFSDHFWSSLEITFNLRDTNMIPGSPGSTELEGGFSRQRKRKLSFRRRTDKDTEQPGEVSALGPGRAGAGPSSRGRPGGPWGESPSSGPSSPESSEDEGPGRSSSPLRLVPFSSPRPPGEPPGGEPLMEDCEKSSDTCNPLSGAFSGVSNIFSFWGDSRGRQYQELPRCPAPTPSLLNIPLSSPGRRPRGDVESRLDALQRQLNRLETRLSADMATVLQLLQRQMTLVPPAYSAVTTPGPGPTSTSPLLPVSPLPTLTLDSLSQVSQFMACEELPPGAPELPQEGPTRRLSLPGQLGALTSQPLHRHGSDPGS

The assay addresses Voltage-gated inwardly rectifying potassium channel KCNH2 (Homo sapiens) (UniProt Q12809). Description: KCNH2 potassium channel function modulators, cell-based (AID 376).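 Also: 0% = buffer alone and 100% = reference blocker.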 The conditions noted are these: hERG-expressing cells, channel activity single-concentration screen; concentration not given here.
Consider `c1ccc2c[n+](CCCC[n+]3ccc4ccccc4c3)ccc2c1`, for which the hERG blockade is 22% (active). As to `O=C(O)CCCSc1ccccc1`, the hERG blockade was 8.71%. Consider `NC(N)=NN=Cc1ccc(O)c(C(=O)O)c1`, for which the hERG blockade was 7.85%.

In the case of `CCC1CC(=O)N(SCC(N)C(=O)O)C1=O` (stereo not drawn), the hERG blockade was -6%. Next, `ON(CCc1ccccn1)Cc1ccccc1`: -7.89%; `Cc1noc(NC(=O)Nc2ccccc2F)c1C#N`: 2.22%; `Cc1cc(C(C)(C)C)cc(CNC2CCCCC2)c1O`: -1.49%.

On to `CC(N)(Cc1c[nH]c2ccccc12)C(=O)O` (stereo not drawn), for which the hERG blockade was -24.5% (active). Next, `Cc1cc(N)c2cc(NC(=O)Nc3ccc4nc(C)cc(N)c4c3)ccc2n1`: 1.21%; `Nc1cccc2nsnc12`: -4.23%; `Oc1cc(O)c2c(c1)OC(c1ccc(O)c(O)c1)C(OC1(c3cc(O)c(O)c(O)c3)Oc3cc(O)cc(O)c3C(O)C1O)C2` (stereo not drawn): -3.37%. `N=C(N)SCc1cccc(-c2nc3ccccc3c(=O)o2)c1`: the hERG blockade was -5.77%.

`O=S(=O)(O)c1ccc(N=Nc2ccccc2)cc1`: the hERG blockade was -15.7%. The same measure for `C[N+](C)(C)CCCSc1nc2ccccc2[nH]1`: 6.28%. For the compound `CC1(CO)C(O)CCC2(C)C1CCC1CC3CC12CCC3(O)COC(=O)CN` (stereo not drawn), the hERG blockade was 14.2%. Next, `O=C1c2cccc([N+](=O)[O-])c2C(=O)N1c1ncn[nH]1`: 24.2% (active). Next, `CC1=NN(c2ccccc2)C(=O)C1N=Nc1ccc(S(N)(=O)=O)cc1` (stereo not drawn): 14.6%; `OCCCN=C1CCCCC1`: 13.3%; `Cn1c(=O)c2c(nc(Cc3ccccc3)n2CC(=O)O)n(C)c1=O`: 11.6%. The same measure for `NN=C1CC(=O)NC(=O)N1`: -9.37%. In the case of `Cc1nc2ccccc2nc1-c1ccc(N=[N+]([O-])c2ccc(-c3nc4ccccc4nc3C)cc2)cc1`, the hERG blockade is 1.15%. Next, `S=C1NCN2CCN(CC2)CNC(=S)C(=S)NCN2CCN(CC2)CNC1=S`: 17.9%. Next, `CN(C)CCCn1c2c3ccccc3ccc2c2oc(=O)c3ccccc3c21`: 122% (active); `Cn1c(=O)c2[nH]c(CCS)nc2n(C)c1=O`: 5.6%; `Cc1ccc(S(=O)(=O)N2CCC(C(=O)O)(c3ccccc3)CC2)cc1`: -1.68%. The same measure for `CN(Cc1cc(Br)cc(Br)c1O)Cc1c(O)ccc2ccccc12`: 16%. Regarding `CC(C)(SCc1ccccc1)C(N)C(=O)O` (stereo not drawn), the hERG blockade was 2.47%. The same measure for `CC(=O)Nc1ccc(S(=O)(=O)N=S(C)C)cc1`: 14.2%. Next, `COc1ccc(C(C)c2cc3c(cc2O)OCO3)cc1` (stereo not drawn): 30% (active); `O=C(O)c1cc(C(=O)C(=O)c2cc(C(=O)O)c(O)c3ccccc23)c2ccccc2c1O`: 18.7%; `CC1CCCC2(CC[N+](C)(CCC[N+](C)(C)C)CC2)C1` (stereo not drawn): 17.8%. For the compound `COc1ccc(-c2csc3c2-n2cccc2C3=O)cc1`, the hERG blockade is 22.6% (active). Turning to `O=C(O)c1cccc(N=Nc2c(S(=O)(=O)O)ccc3c2C(=O)c2ccccc2C3=O)c1O`, the hERG blockade was 6.27%. For `Cc1cc(=Nc2ccc3c(c2)c(N)cc(C)[n+]3C)nc(N)n1C`, the hERG blockade is 30.2% (active).

For `CN(C)c1ccc(C(=C2C=CC(=[N+](C)C)C=C2)c2ccccc2)cc1`, the hERG blockade is 40.6% (active). The same measure for `CNCC(SC)c1ccc(O)c(O)c1` (stereo not drawn): 11.7%; for `COc1ccc(C(O)c2ccccn2)cc1` (stereo not drawn): 3.46%; for `COc1cc(C(=O)O)c([N+](=O)[O-])c(OC)c1OC`: 23.9% (active). In the case of `Cc1[nH]c2ccccc2c1-c1cc(-c2cc(-c3c(C)[nH]c4ccccc34)on2)no1`, the hERG blockade was -7.59%. Turning to `O=C(O)Cc1[nH]cnc1C(=O)O`, the hERG blockade is -3.29%.

As for `CN(C)CN1CSC(=S)N(CN(C)C)C1`, the hERG blockade is -7.7%. The same measure for `C=CCC(C(=O)O)c1ccccc1` (stereo not drawn): -1.33%. Turning to `CC12CCC(=O)C=C1CCC1C2C(O)CC2(C)C1CCC2(O)C(=O)CO` (stereo not drawn), the hERG blockade was 14.3%.

With `CCN(CC)COC(=S)S`, the hERG blockade was -4.52%. Next, `O=[N+]([O-])c1ccc(C(Nc2ccccc2)c2ccc3cccnc3c2O)cc1` (stereo not drawn): 11.2%; `Oc1ccc(Cl)cc1Cc1cc(Cl)cc(Cc2cc(Cl)ccc2O)c1O`: 20.3% (active); `C[N+](C)(C)c1nc(N)nc2c1ncn2C1OC(CO)C(O)C1O` (stereo not drawn): 13.1%. On to `CC(C)N(CC(=O)O)CC(=O)O`, for which the hERG blockade was 7.91%. The same measure for `CN(C)Cc1cc(C(F)(F)F)ccc1C(O)(c1ccccc1)c1ccccc1`: 21.7% (active); for `O=C1Oc2ccccc2C(=O)C1=CN1C(=O)NC(=Cc2ccccc2O)C1=O`: 10.5%.

For the compound `O=C(O)c1c(-c2c3ccc(=O)cc-3oc3cc(O)ccc23)cc2ccccc2c1-c1ccccc1`, the hERG blockade is 11.7%. The same measure for `Cc1ccc(C(C#N)=Cc2cccc([N+](=O)[O-])c2)cc1`: 11.7%. The same measure for `CC1=C(CCC(C)CO)OC2CC3C4CCC5CC(O)CCC5(C)C4CC(=O)C3(C)C12` (stereo not drawn): -6.35%; for `S=C1NC(c2ccccc2)NC(c2ccccc2)S1` (stereo not drawn): 8.24%. The same measure for `O=C1c2ccccc2C(=O)c2c1ccc(N1C(=O)c3ccccc3C1=O)c2-c1c(N2C(=O)c3ccccc3C2=O)ccc2c1C(=O)c1ccccc1C2=O`: 15.5%; for `O=C1c2ccccc2C(=O)N1CCCSc1ccccc1`: 23.2% (active); for `O=C(CC(=O)c1ccncc1)c1ccccc1`: 10.3%.

For `N=c1sc2ccccc2n1CCS` (tested in a mixture with another compound), the hERG blockade is 5.15%. The same measure for `Oc1cc(O)c2c(c1)OC(c1ccc(O)c(O)c1)C(O)C2c1c(O)cc(O)c2c1OC(c1ccc(O)c(O)c1)C(O)C2` (stereo not drawn): 10.6%; for `NC(Cc1ccnnc1)C(=O)O` (stereo not drawn): -0.431%. The same measure for `O=C(O)c1cc(-c2ccc(-c3ccccc3)cc2)nc2cc3ccccc3cc12`: 12.2%. `CC(O)(c1ccccc1)c1nccc2ccccc12` (stereo not drawn): the hERG blockade was 0.101%. Next, `Cc1ccc(S(=O)(=O)NC(CO)C(=O)O)cc1` (stereo not drawn): 23.3% (active).
